# Tb PYK inh: T. brucei pyruvate kinase inhibition. Q57TT1. AID 624173. 410,000 tested, 0.12% active. Potency, µM (titrated, usually from 76.8 µM), for inactives: at the highest dose activity, negative = inhibition, most hits filed as inhibitors. TbPYK enzyme, Kinase-Glo Plus ATP luminescence, 45 min; further: potency means the concentration at half of the fitted maximal effect; on the % scale 0 is the no-effect control and ±100 the full control effect; nearly all actives have a fitted effect of over 50% in size
#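 Screened from lowest to highest concentration, compounds were pinned into TbPYK/substrate mixtures, and ADP (130 uM final) was added. Plates sat at room temperature for 45 min prior to Kinase-Glo Plus detection by luminescence.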
# LmPK inhibitor: blocks Leishmania mexicana pyruvate kinase activity. Q27686. purified LmPK, Kinase-Glo ATP luminescence, 1 h. Potency, µM (series often up to 57.5 µM), inactives show at the top dose activity change, negative = inhibition, actives largely listed as inhibitors. 290,000 tested, 0.37% active; further: potency means the concentration at half of the fitted maximal effect; on the % scale 0 is the no-effect control and ±100 the full control effect
# Target sequence (Q27686 whole entry, looked up): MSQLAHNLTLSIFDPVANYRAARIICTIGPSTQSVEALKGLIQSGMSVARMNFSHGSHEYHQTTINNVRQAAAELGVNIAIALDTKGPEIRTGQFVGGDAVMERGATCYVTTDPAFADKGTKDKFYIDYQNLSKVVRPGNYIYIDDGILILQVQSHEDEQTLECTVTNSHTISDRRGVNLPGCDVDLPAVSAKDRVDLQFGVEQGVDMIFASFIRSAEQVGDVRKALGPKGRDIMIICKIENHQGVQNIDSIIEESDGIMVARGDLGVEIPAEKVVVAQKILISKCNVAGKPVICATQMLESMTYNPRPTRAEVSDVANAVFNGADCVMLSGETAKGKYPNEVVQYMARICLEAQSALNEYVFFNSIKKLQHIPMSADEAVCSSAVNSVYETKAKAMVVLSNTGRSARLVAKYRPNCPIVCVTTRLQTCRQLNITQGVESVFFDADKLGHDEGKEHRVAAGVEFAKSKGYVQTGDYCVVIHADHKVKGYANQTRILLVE
#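 qHTS format; LmPK 0.1 nM; substrates PEP 0.5 mM and ADP 0.1 mM. One-hour room-temperature incubation, then coupled luciferase luminescence; 0.5 nM enzyme wells mark activation.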
# RE007 growth inh: less growth of the S. pombe RE007 Vpr strain | S. pombe RE007 Vpr strain, BacTiter-Glo ATP luminescence, 24 h | Potency, µM (titrated, usually from 92.2 µM), for the others: at the highest dose activity change, negative = less growth, actives largely listed as inhibitors | 360,000 tested, 0.21% active; active means well fitted falling curve with a large enough effect; inconclusive means small, poorly fitted or top-dose-only effect; inactive means no such curve, though single readings can be large or run the other way; further: potency means the concentration at half of the fitted maximal effect; on the % scale 0 is the no-effect control and ±100 the full control effect; nearly all actives have a fitted effect of over 50% in size
#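 Fission yeast strain RE007, carrying one chromosomally integrated HIV-1 vpr copy, was seeded at OD 0.01 in PMG+AL medium with 23 nL pinned compound. After 24 h at 30 °C and 99% humidity, viability was read by BacTiter-Glo luminescence.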
# Shiga toxin inh: Shiga toxin inhibition; Vero cells, Shiga toxin protein synthesis inhibition reporter; inhibition, % at 38.7 µM; 290,000 tested, 9.2% active; AID 2315; in the data active means inhibition mostly above about 28%, no sharp cut-off; inactive means mostly below about 43%; further: 0% is about no effect
# CHX counter: counter-screen hit for Shiga toxin inhibitors, cycloheximide. cell reporter, cycloheximide protein synthesis inhibition counterscreen. AID 2314. 300,000 tested, 12% active. max response, %; in the data active means max response mostly above about 13%, no sharp cut-off; inactive means mostly below about 14%; further: read at 38.3 µM for the half of the compounds with a filed dose; 0% is about no effect
# Giardia FBPA inh-1: inhibitors of Giardia lamblia fructose-1,6-bisphosphate aldolase; A8B2U2; purified Giardia FBPA; Potency, µM (highest dose often 59.6 µM), without a hit: at the highest dose activity, negative = inhibition, hits mostly inhibitors; 290,000 tested, 0.71% active; AID 2451; further: potency means the concentration at half of the fitted maximal effect; on the % scale 0 is the no-effect control and ±100 the full control effect; nearly all actives have a fitted effect of over 55% in size
# Target sequence (A8B2U2 whole entry, looked up): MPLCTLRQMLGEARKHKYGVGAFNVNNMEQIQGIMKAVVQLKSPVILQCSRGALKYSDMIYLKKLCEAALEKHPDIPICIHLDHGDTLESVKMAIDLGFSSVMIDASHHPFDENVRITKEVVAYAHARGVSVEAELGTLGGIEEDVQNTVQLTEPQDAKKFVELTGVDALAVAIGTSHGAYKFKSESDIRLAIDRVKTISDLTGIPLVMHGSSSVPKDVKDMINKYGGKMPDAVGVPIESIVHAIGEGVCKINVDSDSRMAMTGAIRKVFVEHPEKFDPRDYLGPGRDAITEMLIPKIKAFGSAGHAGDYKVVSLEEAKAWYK
#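 Giardia FBPA (40 nM reagent) was preincubated 10 min at RT with compound (up to 57.5 uM final), then substrate plus GAPDH/TPI/NAD/arsenate coupling system with diaphorase/resazurin was added; resorufin fluorescence (525/598 nm) was read after 20 min.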
# Giardia growth: blocks growth of Giardia lamblia trophozoites. Potency, µM (series often up to 57.5 µM), without a hit: top-dose activity change, negative = inhibition, actives largely listed as inhibitors. shares compounds with Giardia FBPA inh-1. 1,500 tested, 5% active. Giardia lamblia trophozoite growth inhibition;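 further: potency means the concentration at half of the fitted maximal effect; trophozoites exposed to compound for 48 h at 37 °C; on the % scale 0 is the no-effect control and ±100 the full control effect; nearly all actives have a fitted effect of over 70% in size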
# Mammal cell tox: counter-screen for Giardia aldolase inhibitors: mammalian cell toxicity | shares compounds with Giardia FBPA inh-1 | mammalian cell viability counter-screen, qHTS | Potency, µM (titrated, usually from 57.5 µM), without a hit: at the highest dose viability change, negative = toxicity, hits mostly inhibitors | 1,500 tested, 4% active | AID 2786;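 further: Chinese hamster ovary cells used as mammalian cytotoxicity surrogate; viability measured as cellular ATP by luminescence; potency means the concentration at half of the fitted maximal effect; compound exposure lasted 48 h before reading; on the % scale 0 is the no-effect control and ±100 the full control effect; nearly all actives have a fitted effect of over 60% in size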
# Giardia FBPA inh-2: confirmation of Giardia fructose-bisphosphate aldolase inhibitors; shares compounds with Giardia FBPA inh-1; purified Giardia aldolase enzyme activity, qHTS; Potency, µM (top dose mostly 57.5 µM), inactives show top-dose activity change, negative = inhibition, usual class: inhibitors; 1,500 tested, 5% active; AID 2787; further: potency means the concentration at half of the fitted maximal effect; on the % scale 0 is the no-effect control and ±100 the full control effect; nearly all actives have a fitted effect of over 45% in size
# Rabbit FBPA inh: blocks rabbit muscle aldolase in Giardia aldolase selectivity test. shares compounds with Giardia FBPA inh-1. Rabbit muscle FBPA enzyme inhibition, selectivity counter-screen. Potency, µM (titrated, usually from 57.5 µM), inactives show at the highest dose activity, negative = inhibition, actives largely listed as inhibitors. 1,500 tested, 4% active; further: potency means the concentration at half of the fitted maximal effect; on the % scale 0 is the no-effect control and ±100 the full control effect; nearly all actives have a fitted effect of over 60% in size
# GAPDH counter: GAPDH inhibition flagged for Giardia aldolase hits. shares compounds with Giardia FBPA inh-1. GAPDH coupling enzyme counterscreen, biochemical, qHTS. Potency, µM (top dose mostly 57.5 µM), without a hit: at the top dose activity change, negative = inhibition, hits mostly inhibitors. 1,500 tested, 6% active; further: potency means the concentration at half of the fitted maximal effect; on the % scale 0 is the no-effect control and ±100 the full control effect; nearly all actives have a fitted effect of over 55% in size
# * = called active by the depositor; ? = inconclusive; / = not tested or not shown; [ ] = remark or other dose. This is one part of a sample in which hits are shown more often than they occur. Unless noted, the call rests on the fitted dose curve; in most records, active means well fitted curve in the direction sought with a large enough effect; inconclusive means small, poorly fitted or top-dose-only effect, or another doubt; inactive means no such curve, though single readings can be large; an effect the other way counts as inactive or inconclusive.
SMILES,Tb PYK inh,LmPK inhibitor,RE007 growth inh,Shiga toxin inh,CHX counter,Giardia FBPA inh-1,Giardia growth,Mammal cell tox,Giardia FBPA inh-2,Rabbit FBPA inh,GAPDH counter
CN(C)C(CNC(C(=O)Nc1ccc([N+](=O)[O-])cc1Br)c1ccccc1)c1ccccc1 (stereo unspecified),21%,0%,-13%,-11,5,20µM*,-12%[10.4 µM],-20%,1%,-4%,2%
O=C(O)c1ccccc1-c1cc2ccccc2[nH]1,2%,/,3%,/,/,/,/,/,/,/,/
Nc1cccc2[nH]c(C(F)(F)F)nc12,-24%,-23%,-19%,-3,9,20µM*,-22%,?,?,-13%,-24%
COC(=O)C1=C[C@@H](C(=O)OC)C2C3=C(C(=O)[C@]2(C)NC(=O)c2ccccc2)[C@H](C)n2c(=O)n(C)c(=O)n2[C@@H]3C1 (stereo partly specified),/,/,/,-4,-3,3%,/,/,/,/,/
CCOC(=O)CCCc1ccc(/C(C)=N/NC(N)=S)cc1,-13%,4%,3%,25,15*,6.3µM*,13%[38.3 µM],-1%,10%,9%,-3%
CN(C(=O)c1cc(COc2ccc(F)cc2Cl)on1)C1CCCc2ccccc21 (stereo unspecified),-2%,-3%,-7%,6,1,/,/,/,/,/,/
CC(C)n1c(=O)[nH][nH]c1=S,3.5µM*,8%,23%,5,1,18µM*,-4%[10.4 µM],3%,-10%,32µM*,-16%
O=C(Cc1ccccc1[N+](=O)[O-])NCCc1ccc(F)cc1,-2%,1%,3%,3,1,-3%,/,/,/,/,/
O=C(Cc1cccs1)NCc1cccs1,4%,0%,-2%,39,13,4%,/,/,/,/,/
COc1ccc(-c2cc3c(=O)n(CC(=O)N4CCCCC4)ncn3n2)cc1,-5%,2%,-1%,4,-1,-2%,/,/,/,/,/
O=C(COC(=O)c1ccco1)Nc1nc2ccc([N+](=O)[O-])cc2s1,1%,3%,11%,2,19,15%,/,/,/,/,/
COc1cc(NC(=O)CC(c2ccc(C)cc2)N2Cc3ccccc3C2=O)cc(OC)c1 (stereo unspecified),0%,/,/,/,/,/,/,/,/,/,/
COc1ccc(C(=O)NC(=S)N2CCOCC2)cc1Br,?,1%,2%,-6,-3,16µM*,?,-2%,-2%,5%,7%
CCC(=O)NC1=C(Cl)C(=O)C(NC(=O)CC)=C(Cl)C1=O,2.5µM*,?,/,5,14*,1.8µM*,14%[38.3 µM],?,2.9µM*,5.2µM*,3.7µM*
CCN1CCN(C(=S)c2ccc(OC)cc2)CC1,-30%,5%,10%,-4,-1,4.5µM*,3%[38.3 µM],1%,-5%,3%,-8%
Cc1ccc(N2CCn3c2nc2c3c(=O)n(CCCc3ccccc3)c(=O)n2C)cc1C,-2%,/,/,/,/,/,/,/,/,/,/
CCOC(=O)Cn1nc(NC(=O)c2cc(OC)cc(OC)c2)cc1C,5%,0%,0%,-9,5,4%,/,/,/,/,/
CCCCCCCCCCCCC/C=C\[C@@H](O)[C@H](CO)NC(C)=O,/,/,/,/,/,2%,/,/,/,/,/
NS(=O)(=O)c1ccc(NC(=S)NC(=O)c2ccc(Br)o2)cc1,-12%,-4%,-4%,17,7,18µM*,7%[10.4 µM],0%,-3%,6%,6%
CC(C)Oc1cccc(C(=O)Nc2ccc(-c3nc4cc(Cl)cc(Cl)c4o3)cc2)c1,-10%,/,/,/,/,/,/,/,/,/,/
COc1cc(NC(=O)CSc2nc3ncnc(N)c3[nH]2)c(C(=O)O)cc1OC,8%,2%,-12%,3,-2,11µM*,6%,-14%,-2%,2%,2%
CCn1nc(C)cc1C(=O)N1CCCC(C(=O)c2ccccc2SC)C1 (stereo unspecified),3%,-1%,-10%,-5,1,15%,/,/,/,/,/
C/C(=N\NC(N)=S)c1ccccc1,-3%,1%,-4%,19,4,16µM*,27%,7%,6%,5%,7%
COc1cccc(C(=O)N2CCN(Cc3ccccc3Br)CC2)c1,18%,0%,-19%,-8,-2,16µM*,0%[10.4 µM],-5%,-5%,9%,-13%
CCOC(=O)N1CCN(Cc2ccccn2)CC1,0%,-5%,-6%,-4,2,14µM*,33%,-10%,0%,3%,6%
SMILES,Tb PYK inh,LmPK inhibitor,RE007 growth inh,Shiga toxin inh,CHX counter,Giardia FBPA inh-1,Giardia growth,Mammal cell tox,Giardia FBPA inh-2,Rabbit FBPA inh,GAPDH counter
CC(C)(C)C(=O)OCOP(=O)(OCOC(=O)C(C)(C)C)C(C)(Oc1ccc(O)cc1)P(=O)(OCOC(=O)C(C)(C)C)OCOC(=O)C(C)(C)C,/,/,/,2,16,-8%,/,/,/,/,/
Cc1c(N=Nc2c(O)[nH]c(=O)[nH]c2=O)c(=O)n(-c2ccccc2)n1C,4%,-3%,5%,-1,1,16µM*,2%[10.4 µM],22%,-3%,-20%,-9%
CNC(=O)C1CCCN(c2nnc(C)c3c(C)n(-c4ccccc4)nc23)C1 (stereo unspecified),0%,/,/,/,/,/,/,/,/,/,/
COc1ccc(C(=O)Nc2ccccn2)cc1,-1%,1%,10%,9,-4,7%,/,/,/,/,/
Cc1ccc(C)n1-c1nnc(N2CCCC(C(=O)NCc3ccc(F)cc3)C2)s1 (stereo unspecified),-2%,/,/,/,/,/,/,/,/,/,/
O=[N+]([O-])c1cccc(CN2CCN(Cc3ccc(Cl)cc3)CC2)c1,9%,7%,1%,6,-3,18µM*,?,-11%,6%,2%,9%
COc1ccc(-c2cc(-c3ccco3)[nH]c(=O)c2C#N)cc1OC,3%,4%,6%,-14,0,16µM*,19%,-14%,-15%,-11%,-4%
O=C1CSC(=S)N1N1C(=O)c2cccc([N+](=O)[O-])c2C1=O,/,?,/,15,-2,18µM*,?,5%,4%,11%,11%
COc1ccc(N2CCN(C(c3ccc4ncccc4c3)c3nnnn3C(C)C)CC2)cc1 (stereo unspecified),9%,2%,10%,-23,2,-2%,/,/,/,/,/
Cc1nc(NC(=O)c2ccccc2)sc1-c1csc(NCc2ccco2)n1,-5%,-27%,-18%,38,16,-9%,/,/,/,/,/

# High-throughput results from PubChem.
